Test [1] can be described thus: qHTS assay to identify small molecule antagonists of the vitamin D receptor (VDR) signaling pathway - cell viability counter screen (AID 743225). Further: nearly all actives have a fitted effect of over 50% in size. Further: potency means the concentration at half of the fitted maximal effect. A digest of the protocol:
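Parallel cytotoxicity test: VDR-UAS-bla HEK 293T, 3 nM (final) 1-alpha,25-dihydroxyvitamin D3 with test compound, 16 h, 37C. Endpoint is CellTiter-Glo luminescence in the same wells.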
On the technique in general: qHTS replaces the single test concentration by a dilution series.

Test [2] can be described thus: qHTS assay to identify small molecule agonists of the NFkB signaling pathway - cell viability counter screen (AID 1159515; calls by dose curve; further: nearly all actives have a fitted effect of over 55% in size). A digest of the protocol:
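Counter screen run alongside the NFkB-bla agonist assay: ME-180 reporter cells exposed to compounds for 5 hr, then lysed with CellTiter-Glo in the same wells. Luminescence, read after 30 min, reflects viable cells.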

The nature of test [3]: qHTS assay to identify small molecule agonists of the endoplasmic reticulum stress response signaling pathway (AID 1159516; active means well fitted activation curve with a large enough effect in the signal ratio in the repeat runs, not every such curve was filed as active; the % refers to the signal ratio). A digest of the protocol: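 For this screen, HeLa cells stably carrying beta-lactamase under the ER stress response element received test compounds, positive controls or DMSO for 5 hr at 37 C; B/G FRET substrate was then added and dual-wavelength emission recorded.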

Test [4] in a line: qHTS assay to identify small molecule agonists of the endoplasmic reticulum stress response signaling pathway - cell viability counter screen (AID 1159517; calls by dose curve; further: nearly all actives have a fitted effect of over 50% in size). A digest of the protocol:
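ESRE-bla HeLa cells (1,500/well) were plated overnight at 37 C and exposed to compounds for 5 hr. After the 2 hr beta-lactamase substrate read, CellTiter-Glo went into the same wells, and luminescence was read after 30 min at room temperature.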

Test [5] in a line: qHTS assay to identify small molecule antagonists of the retinoid-related orphan receptor gamma (ROR-gamma) signaling pathway - cell viability counter screen (AID 1159520). Further: nearly all actives have a fitted effect of over 50% in size. Further: potency means the concentration at half of the fitted maximal effect. A digest of the protocol: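 Cytotoxicity was read from cellular ATP (CellTiter-Glo luminescence) after 16 hr at 37 C with 1 uM doxycycline induction. The inducer was added 2 hr after compound transfer to Tet-on ROR gamma CHO cells.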

Test [6] can be described thus: qHTS assay to identify small molecule agonists of the AP-1 signaling pathway - cell viability counter screen (AID 1159525; calls by dose curve; further: nearly all actives have a fitted effect of over 55% in size). The procedure, abridged:
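Intracellular ATP by Cell Titer Glo luminescence (30 min, RT) in the same ME-180 AP-1-bla wells after the 5 h compound exposure at 37 °C. Normalised to tetra n-octyl ammonium bromide and DMSO controls.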

Test [7] is described as follows: qHTS assay to identify small molecule agonists of the AP-1 signaling pathway (AID 1159526; calls by dose curve).
Test [8] deals with Retinoic acid receptor RXR-alpha (Homo sapiens) (UniProt P19793). Kind of test: qHTS assay to identify small molecule agonists of the RXR signaling pathway (AID 1159527; calls by dose curve; further: nearly all actives have a fitted effect of over 35% in size). The procedure, abridged:
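16 hr incubation of compound-treated RXR-alpha-UAS-bla HEK 293T cells (2% charcoal-stripped FBS, 37 C) preceded a 2 hr room-temperature LiveBLAzer FRET substrate step and blue/green fluorescence measurement.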

Test [9] in a line: qHTS assay to identify small molecule agonists of the RXR signaling pathway - cell viability counter screen (AID 1159529).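 Further: HEK 293T cells carrying an RXR-alpha UAS beta-lactamase reporter; nearly all actives have a fitted effect of over 50% in size.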 The procedure, abridged:
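In this parallel viability measure, GeneBLAzer RXR-alpha HEK 293T cells (2% charcoal-stripped FBS) were given a 5 hr preincubation, treated with compounds 16 hr at 37 C, and read by CellTiter-Glo luminescence.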

The nature of test [10]: qHTS assay to identify small molecule antagonists of the retinoid acid receptor (RAR) signaling pathway - cell viability counter screen (AID 1159551). Further: nearly all actives have a fitted effect of over 35% in size. A digest of the protocol: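 Measured by luminescent ATP detection, viability reflects C3RL4 cells treated 6 h at 37 C with test chemicals in the presence of 1 uM (final) retinol.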
Test [11] is described as follows: qHTS assay to identify small molecule antagonists of the retinoic acid receptor (RAR) signaling pathway (AID 1159552; further: nearly all actives have a fitted effect of over 50% in size; further: potency means the concentration at half of the fitted maximal effect). A digest of the protocol:
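C3RL4 RARE-luc cells, overnight plating; retinol 1 uM final added right after compound; 6 hr 37 C; luciferase read at 30 min RT.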

Test [12] in a line: qHTS assay to identify small molecule agonists of the retinoic acid receptor (RAR) signaling pathway (AID 1159553). The settings on record: C3RL4 RARE luciferase reporter, agonist, 6 h; activation: at 73.3 µM (top of the series) unless noted. A digest of the protocol:
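6 hr compound exposure (DMSO vehicle) of overnight-plated C3RL4 RARE-luc cells at 37 C; luminescence quantified after 30 min RT with luciferase reagent.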

A short description of test [13]: qHTS assay to identify small molecule antagonists of the estrogen related receptor (ERR) signaling pathway from Tox21 library - cell viability counter screen (AID 1224834). Further: nearly all actives have a fitted effect of over 30% in size. Further: potency means the concentration at half of the fitted maximal effect. The procedure, abridged:
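Seeded ERR cells were rested 6 h at 37 C/5% CO2 before compounds, positive and negative controls or DMSO were added. Incubation continued for 17.5 h, and viability was then quantified by CellTiter-Fluor fluorescence.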

Test [14] is described as follows: qHTS assay to identify small molecule antagonists of the estrogen related receptor (ERR) signaling pathway - cell viability counter screen (AID 1224818). The procedure, abridged:
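Compounds dissolved in DMSO were applied to ERR cells seeded at 2,000 per well 6 h earlier. Cell viability followed 17.5 h later via 30-min CellTiter-Fluor fluorescence.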

The nature of test [15]: qHTS assay to identify small molecule agonists of the estrogen related receptor (ERR) signaling pathway (AID 1224820). The procedure, abridged: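 An ERR cell line provided by NTP was seeded at 2,000 cells per well and allowed to settle for 6 h before compounds in DMSO were added. After 18 h at 37 C, luciferase activity was measured by One-Glo luminescence.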
Test [16] has as its system estrogen-related receptor alpha (ERRalpha) with PGC-1alpha coactivator, human. The experiment in a line: qHTS assay to identify small molecule antagonists of the estrogen related receptor signaling pathway with the pleiotropic PPARgamma coactivator (PGC) (AID 1224821; calls by dose curve). The procedure, abridged: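 A PGC/ERR cell line supplied by NTP is seeded, allowed 6 h at 37 C, and treated with test compounds in DMSO for 18 h. Signal is then measured as luciferase luminescence using One-Glo.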

A short description of test [17]: qHTS assay to identify small molecule antagonists of the estrogen related receptor signaling pathway with the pleiotropic PPARgamma coactivator (PGC) cell viability counter screen (AID 1224822). The procedure, abridged: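 Counter screen for cell viability: PGC/ERR cells, 6 h pre-incubation after plating, 17.5 h compound exposure at 37 C, fluorescence from CellTiter-Fluor after 30 min.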

The nature of test [18]: qHTS assay to identify small molecule agonists of the estrogen related receptor signaling pathway with the pleiotropic PPARgamma coactivator (PGC) (AID 1224823). The procedure, abridged:
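Compounds dissolved in DMSO are added by pin tool to PGC/ERR cells that have settled for 6 h, and incubation continues 18 h at 37 C. Reporter output is measured as One-Glo luminescence.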

Test [19] concerns the target Nuclear receptor ROR-gamma (Homo sapiens) (UniProt P51449). Kind of test: qHTS assay to identify small molecule antagonists of the retinoid-related orphan receptor gamma (ROR-gamma) signaling pathway (AID 1159521; further: nearly all actives have a fitted effect of over 50% in size; further: potency means the concentration at half of the fitted maximal effect). The procedure, abridged: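 Decreased RORE-driven luciferase luminescence indicates antagonism. Tet-on RORγ CHO cells received compound, then 1 uM final doxycycline 2 h later; signal read after 16 h incubation.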

Each structure is given as a SMILES string. “And” between values parts separate entries of the source, which are not always exact repeats. Identical values can stand only once. Records with an inconclusive call do not appear. Where a structure was tested more than once in an assay, its records may differ in their call. The source made the active and inactive calls. Unless noted, the call rests on the fitted dose curve; in most records, active means well fitted curve in the direction sought with a large enough effect in the repeat runs; inconclusive means weak or mixed curves; inactive means no such curve, though single readings can be large; an effect the other way counts as inactive or inconclusive.

Chain of Retinoic acid receptor RXR-alpha (Homo sapiens) (P19793 whole entry, looked up): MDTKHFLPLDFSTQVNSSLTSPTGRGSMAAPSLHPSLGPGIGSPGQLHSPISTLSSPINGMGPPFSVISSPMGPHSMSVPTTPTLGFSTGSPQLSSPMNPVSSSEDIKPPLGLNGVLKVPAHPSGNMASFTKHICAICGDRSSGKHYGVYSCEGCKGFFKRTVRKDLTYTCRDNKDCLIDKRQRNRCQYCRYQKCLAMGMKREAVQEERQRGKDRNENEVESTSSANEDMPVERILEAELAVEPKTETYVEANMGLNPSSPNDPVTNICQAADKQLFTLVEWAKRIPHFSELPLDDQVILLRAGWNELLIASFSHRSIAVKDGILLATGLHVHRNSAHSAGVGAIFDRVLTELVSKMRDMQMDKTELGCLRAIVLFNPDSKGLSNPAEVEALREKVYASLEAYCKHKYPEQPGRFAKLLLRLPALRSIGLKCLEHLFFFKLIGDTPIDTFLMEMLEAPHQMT

As to `CC(=O)Oc1c(C)c(C)c2c(c1C)CC[C@@](C)(CCC[C@H](C)CCC[C@H](C)CCCC(C)C)O2`, the Potency result in [1], in test [2], in test [3], in test [4], in [5] and in test [6] was “inactive” throughout. For the same molecule, the Potency entry in [7], in test [8], in test [9], in test [10], in test [11] and in test [12] was “inactive” throughout. Further, the Potency entry in [13] was “inactive”.
Turning to `CC1(C)NC(=O)N(c2ccc([N+](=O)[O-])c(C(F)(F)F)c2)C1=O`, the Potency entry in [1], in test [2], in [3], in test [4], in test [5] and in test [6] was “inactive” in each case. Moreover, the Potency result in test [7], in test [8], in test [9], in test [10], in test [11] and in test [12] was “inactive” each time. Moreover, the Potency result in test [13] was “inactive”. The outcome in test [14], in test [15], in test [16], in test [17] and in test [18] was inactive.
As to `O=C(CCCN1CCC(O)(c2ccc(Cl)cc2)CC1)c1ccc(F)cc1`, the Potency result in test [1], in [2], in test [3], in [4], in test [19] and in test [6] was “inactive” throughout. In test [7], the Potency result was “inactive”. For the same molecule, the Potency in test [5] is 54.5 µM (active) and inactive; in [13], 61.1 µM (active) and inactive. The outcome in [14] and in [17] was inactive.
As for `C=C[Si](OCCOC)(OCCOC)OCCOC`, the Potency result in [2], in [3], in test [4], in test [5], in [6] and in [7] was “inactive” each time. Besides, the Potency result in test [8], in test [9], in test [10], in test [11], in test [12] and in test [13] was “inactive” throughout.
Take `O=Cc1ccccc1C=O`: the Potency in test [1] was 21.9 µM (active) and inactive; in test [5], 7.7 µM (active) and inactive; in test [11], 30.6 µM (active) and inactive; in test [13] it was 54.5 µM (active) and inactive. In addition, the Potency entry in [2], in test [3], in test [4], in [6], in [7] and in test [8] was “inactive” throughout. The Potency entry in [9], in test [10] and in test [12] was “inactive” each time.
With `FC(F)(F)C(Cl)Br` (stereo not drawn), the Potency result in test [2], in test [3], in [4], in test [5], in [6] and in test [7] was “inactive” each time. For the same molecule, the Potency entry in test [8], in test [9], in test [10], in test [11], in [12] and in test [13] was “inactive” in each case.
With `C=CCCCCCCCCCC`, the Potency result in test [1], in test [2], in test [3], in test [4], in test [5] and in test [19] was “inactive” in each case. The Potency result in [6], in test [7], in test [8], in test [9], in [10] and in [11] was “inactive” throughout. Besides, the Potency entry in test [12] and in [13] was “inactive” each time.
Take `C[C@]12CC[C@@H]3c4ccc(O)cc4CC[C@H]3[C@@H]1CC[C@H]2O`: the Potency entry in test [1], in test [2], in [3], in [4], in [5] and in test [6] was “inactive” in each case. Besides, the Potency entry in [10] and in test [12] was “inactive” in each case. Also, the Potency in test [19] was 17.5 µM (active); in [11], “inactive and 27.3 µM (active)”.
Regarding `CCc1cccc2c3c([nH]c12)C(CC)(CC(=O)O)OCC3` (stereo not drawn), the Potency result in [2], in test [3], in test [4], in test [5], in [19] and in test [6] was “inactive” throughout. For the same molecule, the Potency entry in test [7], in test [8], in [9], in [10], in test [11] and in [12] was “inactive” each time. Also, the Potency result in [13] was “inactive”. In addition, the result in [14] and in test [17] was inactive.

These data come from PubChem BioAssay (Tox21).
